Screens: PubChem BioAssay, Broad Institute
A selection: hits, their analogues and other compounds. The true share with any hit is near 2.3%.
YB-1 expr inh – inhibitors of YB-1 gene expression, primary screen, cell-based, fluorescence; delta delta Cp (YB-1 minus CDIP) (concentration not given with the values); 30,000 compounds, 0.37% hits; U2OS, qRT-PCR YB-1 vs CDIP delta delta Cp, 16 h; stronger effect = higher value; zero = DMSO, each unit about twofold;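 active = delta delta Cp rounded down to an integer at or above 3, about 3 SD of DMSO wells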;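 also: higher means less YB-1 transcript or more CDIP transcript relative to DMSO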
ROS inducer – ROS inducers in U2OS cancer cells, primary screen, cell-based, H2DCF-DA fluorescence. U2OS ROS induction. ROS induction (% of piperlongumine), % at 10 µM. 46,000 compounds, 2% hits. AID 624156, 2012; in the data active = ROS induction above about 79%, passing the limit was not always enough;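 also: 0% = DMSO vehicle median and 100% = reference compound median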
* hit, by the source's call; ? = inconclusive; nt = not tested or not shown.

SMILES	YB-1 expr inh	ROS inducer
O=C(CSc1nnnn1-c1ccccc1)Nc1cc(Cl)c(Cl)cc1Cl	nt	-12.4
COCCOC(=O)N1C(=O)[C@@]2(c3cc(C#Cc4ccc(OC)cc4)ccc31)[C@H](C(=O)N1CCc3cc(OC)c(OC)cc3C1)[C@H]1C(=O)O[C@H](c3ccccc3)[C@H](c3ccccc3)N1[C@@H]2c1ccccc1OCCO	0.0896	49.9
COCCOC(=O)N1C(=O)[C@@]2(c3cc(C#CCC(C(=O)OC)C(=O)OC)ccc31)[C@H](c1ccc(OCCO)cc1)N1[C@H](c3ccccc3)[C@H](c3ccccc3)OC(=O)[C@H]1[C@@H]2C(=O)N1CCN(c2ncccn2)CC1	0.114	112.0*
COc1ccc(C(=O)NCCn2cc(SC(C)c3ccccc3)c3ccccc32)cc1 (stereo not drawn)	0.053	10.3
Cc1ccc(S(=O)(=O)Nc2ccc3c(c2)CC(=O)N([C@@H](C)CO)C[C@@H](C)[C@@H](CN(C)S(=O)(=O)c2ccc(Cl)cc2)O3)cc1	-0.0617	14.6
COCCOC(=O)N1C(=O)[C@@]2(c3cc(C#CCC(C(=O)OC)C(=O)OC)ccc31)[C@H](c1ccc(O)cc1)N1[C@H](c3ccccc3)[C@H](c3ccccc3)OC(=O)[C@H]1[C@@H]2C(=O)N1CCc2cc(OC)c(OC)cc2C1	-0.112	41.2
Cc1ccc(S(=O)(=O)Nc2ccc3c(c2)C(=O)N([C@H](C)CO)C[C@H](C)[C@H](CN(C)C(=O)CCCN(C)C)OCCCC[C@@H](C)O3)cc1	-0.355	4.3
COC(=O)c1ccccc1NC(=O)c1c(C)nn(-c2ccccc2)c1-n1cccc1	nt	126.1*
COc1cccc(-c2nnc(-c3ccccc3)o2)c1	nt	13.2
COc1ccc(C2C(C(=O)Nc3cc(OC)c(Cl)cc3OC)=C(C)Nc3ncnn32)c(OC)c1 (stereo not drawn)	nt	136.4*
C[C@H](CO)N1C[C@H](C)[C@H](CN(C)C)Oc2ccc(NC(=O)CCN3CCOCC3)cc2CC1=O	-0.536	?
CC(=O)Nc1ccc(Nc2ncnc3c2c(-c2ccccc2)cn3-c2cccc(C)c2)cc1	nt	96.9*
C[C@H](CO)N1C[C@H](C)[C@H](CN(C)Cc2ccc(-c3ccccc3)cc2)Oc2ccc(NC(=O)Cc3cn(C)c4ccccc34)cc2CC1=O	-0.076	1.8
COc1cc(C2OCC3C(c4cc(OC)c5c(c4)OCO5)OCC23)cc(OC)c1OC (stereo not drawn)	0.858	34.1
O=C1O[C@@H](c2ccccc2)[C@@H](c2ccccc2)N2[C@@H](c3ccccc3OCCO)[C@]3(C(=O)Nc4ccc(C#CCCO)cc43)[C@@H](C(=O)N3CCCCCCC3)[C@H]12	-0.11	220.7*
CCc1cccc(NC(=O)O[C@H]2[C@H](OC(=O)Nc3ccccc3)[C@@H](OC(=O)Nc3ccccc3)[C@@H](OC)O[C@@H]2CO)c1	0.164	54.9
Cc1cc(C)c(NC(=O)c2cc(S(=O)(=O)N3CCc4ccccc43)ccc2F)c(C)c1	nt	11.4
Cc1cc(C(F)(F)F)c2c(n1)sc1c(=O)[nH]c(C)nc12	-0.00623	95.3*
Cc1n[nH]c(=O)c2nc(-c3ccccc3)sc12	nt	-14.4
CC(=O)Oc1c(-c2ccccc2)oc2c(CC=C(C)C)c3c(c(OC(C)=O)c2c1=O)C=CC(C)(C)O3	0.168	-9.1
C=C(C(=O)O[C@H]1C/C(C)=C\CC/C(CO)=C\[C@H]2OC(=O)C(=C)[C@H]12)C(O)CO (stereo partly drawn)	0.927	-6.5
Cn1nc(C(=O)NCCN(Cc2ccco2)C2CCCC2)c2c1-c1ccccc1OC2	nt	14.7
COc1c(O)cc2c(c1OC)CC(=O)CCC2	nt	-6.3
COc1ccc(C(=O)Cn2ccnc2C(=O)NCCc2ccc(Cl)cc2)cc1	nt	30.3
CC1=CC2(CCC(C)CC2C(=O)NCc2ccc(Cl)cc2)OC1=O (stereo not drawn)	nt	0.2
SMILES	YB-1 expr inh	ROS inducer
CS/C(NC1CCCCC1)=C(/C#N)S(=O)(=O)c1ccc(Cl)cc1	-0.00514	44.7
C[C@H]1CN([C@@H](C)CO)C(=O)Cc2cc(NC(=O)NC3CCCCC3)ccc2O[C@@H]1CN(C)S(=O)(=O)c1cn(C)cn1	-0.349	108.8*
COc1cccc(-c2nc(-c3ccccc3)[nH]c2-c2cccc(OC)c2)c1	nt	69.4
C[C@H](CO)N1C[C@H](C)[C@H](CN(C)S(=O)(=O)c2ccc(Cl)cc2)Oc2ccc(NC(=O)Cn3cnnn3)cc2CC1=O	0.0511	126.3*
C[C@@H]1CCCCO[C@@H](CN(C)C(=O)Nc2ccc(C(F)(F)F)cc2)[C@@H](C)CN([C@H](C)CO)C(=O)c2cc(NS(=O)(=O)c3ccccc3)ccc2O1	-0.206	101.7*
COC(=O)c1cc2oc3ccccc3c2n1CC(=O)NCCC1=CCCCC1	nt	2.1
CC(C)NC(=O)N(C)C[C@@H]1Oc2c(NC(=O)Nc3ccc(F)cc3)cccc2C(=O)N([C@H](C)CO)C[C@H]1C	0.000259	5.3
CCCc1nc(C)c2c(=O)[nH]c(-c3cc(S(=O)(=O)N4CCN(CC)CC4)ccc3OCC)nn12	0.108	133.8*
O=S(=O)(N[C@@H]1CCCN(Cc2cccc(OCCO)c2)C1)c1ccc(Cl)c(Cl)c1	0.0315	25.1
O=C(O)c1cccc(Nc2nc(Nc3ccccc3)nc(N3CCCC3)n2)c1	nt	150.5*
CCOc1cc(/C=C2\Sc3ccccc3C2=O)cc(I)c1O	nt	95.8*
CCCn1c2ccccc2c2nnc(SCCC(=O)O)nc21	nt	44.3
COC(=O)C(CC#Cc1ccc2c(c1)[C@]1(C(=O)N2)[C@H](C(=O)N2CCCCCCC2)[C@H]2C(=O)O[C@H](c3ccccc3)[C@H](c3ccccc3)N2[C@@H]1c1ccc(OCCO)cc1)C(=O)OC	-0.102	103.9*
NC(=O)c1c(NC(=O)c2cnn3c(C(F)F)cc(-c4ccccc4)nc23)sc2c1CCC2	nt	11.6
C[C@H](CO)N1C[C@H](C)[C@H](CN(C)Cc2ccccc2)Oc2c(NC(=O)c3nc4ccccc4s3)cccc2C1=O	0.358	22.3
Cc1ccc(S(=O)(=O)c2cc3c(=O)n4ccccc4nc3n(Cc3ccccc3)c2=N)cc1	nt	-4.9
CC(=O)N1/C(=C/c2ccc(N(C)C)cc2)C(=O)c2ccccc21	nt	150.9*
CC(=O)c1cccc(NC(=O)CSc2nc(N3CCCCC3)nc(N3CCCCC3)n2)c1	nt	20.5
CC/C=C\CC1C(=O)C=C/C1=C/CCCCCCC(=O)O (stereo not drawn)	1.2	15.4
C=CCNC(=O)c1cc2c(=O)n3cccc(C)c3nc2n(CC2CCCO2)c1=N (stereo not drawn)	nt	90.1*
O=C(c1cnn2c(C(F)(F)F)cc(-c3ccccc3)nc12)N1CCCC1	nt	5.8
O=C(Oc1ccc2c(=O)c(-c3ccc(Cl)cc3)c(C(F)(F)F)oc2c1)c1ccco1	nt	6.5
COc1ccc(CN(C)C[C@@H]2Oc3ccc(NS(=O)(=O)c4cn(C)cn4)cc3CC(=O)N([C@H](C)CO)C[C@H]2C)cc1	0.0604	94.8*
CCCc1c(C(=O)OCC)c(C(=O)OCC)c2c(-c3ccccc3)nc(N3CCOCC3)nn12	3.23*	114.1*
COc1cc(CCC(=O)N2CCC=CC2=O)cc(OC)c1OC	0.172	136.7*
SMILES	YB-1 expr inh	ROS inducer
O=C(CCS(=O)(=O)c1nc(-c2ccccc2)cc(C(F)(F)F)n1)Nc1ccc(Cl)cc1Cl	nt	100.6*
O=C(Nc1nc2ccccc2s1)C1CC1	nt	-7.2
COc1cc2c(cc1OC)CN(C(=O)[C@@H]1[C@H]3C(=O)O[C@H](c4ccccc4)[C@H](c4ccccc4)N3[C@H](c3ccc(OCCO)cc3)[C@@]13C(=O)Nc1ccccc13)CC2	-0.133	98.2*
C[C@H]1CN([C@@H](C)CO)C(=O)Cc2cc(NC(=O)NC3CCCCC3)ccc2O[C@H]1CN(C)S(=O)(=O)c1cn(C)cn1	0.171	14.3
CN1CCN(c2ccc(CNS(=O)(=O)c3ccc4c(c3)CCO4)cc2)CC1	nt	16.8
CN1N=C2c3ccccc3CCC2C1c1ccc(C#N)cc1 (stereo not drawn)	nt	-2.8
CCOC(=O)c1sc(SCCS(=O)(=O)c2ccc(Cl)cc2)c2c1CCCC2=O	-0.219	22.3
O=C(NC(=O)c1ccccc1Cl)NC1CC1	nt	-7.2
C[C@H]1CN([C@@H](C)CO)C(=O)Cc2cc(NS(=O)(=O)c3cn(C)cn3)ccc2O[C@@H]1CN(C)Cc1ccc(Oc2ccccc2)cc1	0.533	-7.0
